In all, about 340,000 compounds went through this assay and about 3,300 (0.97%) were called active. Inconclusive results (about 9%) are left out. The call rests on the fitted dose curve; in most records, active means well fitted inhibition curve with a large enough effect; inconclusive means small, poorly fitted or top-dose-only effect, or effect the other way; inactive means flat fitted curve, though single readings scatter. The list shows a part of the results.
Potency means the concentration at half of the fitted maximal effect.

This assay can be described thus: qHTS Assay for Modulators of miRNAs and/or Inhibitors of miR-21. Further: nearly all actives have a fitted effect of over 55% in size. Conditions: HeLa miR-21-FLuc reporter, luciferase luminescence, 48 h; actives lower the signal. The source says: MLSCN Grant: 1 R21 NS059478-01 Assay Provider: Qihong Huang, The Wistar Institute NCGC Assay Overview: MicroRNAs (miRNAs) are endogenously encoded small (~20-25 nucleotides), nonprotein-coding RNAs that are involved in post-transcriptional repression of target messenger RNAs (mRNAs) (Le and Hannon, 2004). Estimated to be involved in the regulation of 30% of all protein-coding mRNAs (Filipowicz et al., 2008), miRNAs play a significant role in many biological processes including cellular differentiation and tissue development (Ghildiyal and Zamore, 2009).
NCGC Assay Protocol Summary: Reagents: HeLa cells stably expressing firefly luciferase (FLuc) under the control of a CMV promoter (upstream) and a miR-21 binding sequence directly downstream of the gene. These cells endogenously express miR-21. Control compounds used were compound C3 (provided by collaborator), N6-phenyladenosine (MP Biomedicals, 0215379625), and DMSO. Assay Summary: 6uL of HeLa miR-21-FLuc cells in assay buffer (DMEM, Invitrogen #21063-029; 10% FBS, HyClone #SH30071.03) were dispensed at 2000cells/well (3.3 x 10^5 cells/mL) into Greiner solid-white TC-treated 1536-well plates using a Multidrop Combi (Thermo Fisher Scientific). Plates were incubated for one hour at 37 degree Celsius, 95% humidity, 5% CO2. These assay plates were then treated with 23nL of compound or DMSO using a Kalypsys pin tool, which allows for delivery of a 24-point titration of each compound to the assay plate, with a final compound concentration ranging from approximately 40uM to 5pM. Assay plates were then incubated for 48 hours. After incubation, plates were allowed to come to RT for one hour prior to delivery of 3uL of 3X luciferase detection reagent. After a 15 minute incubation to allow for cell lysis, luciferase activity was measured using a ViewLux CCD imager (PerkinElmer), with an average exposure time of 2-12 seconds. Keywords: NIH Roadmap, MLPCN, MLSMR, qHTS, miR-21, microRNA, firefly luciferase, FLuc.
On the technique in general: In qHTS, concentration-response curves come from the screen itself.
For `Cc1ccc(N(CC(=O)Nc2ccc3c(c2)OCCO3)S(C)(=O)=O)cc1`, the Potency is 10.4 µM (active). The same measure for `CCOC(=O)c1cn2nc(Oc3ccccc3)ccc2n1`: 5.85 µM (active); for `COc1cccc(COc2ccc3ccc(=O)oc3c2)c1`: 7.36 µM (active). With `COc1cc(C2Nc3ccccc3C(=O)N2c2ccc(Cl)cc2)c(Cl)cc1OCC(=O)O` (stereo not given) the figure was 2.33 µM (active); with `CCCc1cc(C(=O)NNC(=S)Nc2cccc(C)c2)cs1`, 3.69 µM (active). Regarding `Fc1ccc(/C=N/Nc2ccccn2)cc1`, the Potency was 8.26 µM (active). For the compound `Cc1ccc(-c2nn(-c3ccccc3)cc2CO)cc1`, the Potency was 14.7 µM (active). As to `c1ccc(Nc2nc(-c3cccs3)cs2)nc1`, the Potency was 0.293 µM (active).

Regarding `C/C(=N\N=C(/N)c1nonc1N)c1ccc2c(c1)OCO2`, the Potency is 0.521 µM (active). With `Cn1nnc(NC(=O)c2ccc3ccccc3c2)n1` the figure was 14.7 µM (active); with `NC(=O)c1ccsc1NC(=O)c1cc(=O)c2ccccc2o1`, 0.329 µM (active); with `CC(C)(C)c1ccc(SCCc2cccnc2)cc1`, 8.26 µM (active).

Consider `Cc1nc2c(-c3ccc(F)cc3)cnn2c(N)c1-c1ccc(F)cc1`, for which the Potency is 0.414 µM (active). As to `COc1cccc(C(=O)NCCn2ccc3ccccc32)c1`, the Potency was 5.21 µM (active). Turning to `COc1ccc(N=Nc2cc(C)ccc2O)cc1`, the Potency was 0.521 µM (active). With `CCc1cc(C(=O)NNC(=S)Nc2cccc(C)c2)cs1` the figure was 4.14 µM (active); with `Cc1cccc(NC(=O)Cc2noc3ccccc23)c1`, 5.85 µM (active); with `CCOc1ccc(/C=N/NC(=O)c2ccoc2C)cc1OC`, 7.36 µM (active). On to `N#Cc1ccc(-c2cccnc2)nc1SCC(=O)c1ccccc1`, for which the Potency is 5.85 µM (active). With `CC(C)c1nnc(NC(=O)COc2ccccc2[N+](=O)[O-])s1` the figure was 9.27 µM (active); with `Cc1cccc(NC(=S)NNC(=O)c2ccc3c(c2)OCO3)c1`, 0.464 µM (active). The same measure for `O=C(Cc1noc2ccccc12)Nc1ccccn1`: 14.7 µM (active); for `CCC(=O)Nc1cccc(NC(=S)NC(=O)c2cc3ccccc3o2)c1`: 0.585 µM (active). With `O=C(O)CC/C(=N/NC(=O)c1cccs1)c1ccccc1` the figure was 2.07 µM (active). For the compound `COc1ccc(COc2ccc3ccc(=O)oc3c2)cc1`, the Potency is 2.93 µM (active). With `Cc1ccc2nc(-c3ccc(NC(=O)CN4C(=O)c5ccccc5C4=O)cc3)sc2c1` the figure was 1.65 µM (active). On to `O=C(NCCc1c[nH]c2ccccc12)c1ccc(Cl)cc1`, for which the Potency is 7.36 µM (active). With `Cc1ccc(NC(=O)Cc2noc3ccccc23)cc1` the figure was 7.36 µM (active). For `O=C(Nc1ccc2c(c1)OCO2)N1CCCc2ccccc21`, the Potency was 13.1 µM (active). Regarding `COc1cccc(OCc2cc(C(=O)N3CCN(c4ccccc4OC)CC3)no2)c1`, the Potency is 16.5 µM (active). The same measure for `Cc1ccc(-c2nnc(-c3cccnc3)o2)cc1`: 4.65 µM (active); for `CC(=O)c1ccc(NC(=O)c2ncn(-c3ccccc3)n2)cc1`: 5.85 µM (active). Regarding `CCOc1ccc2nc(SCC(=O)N(C)C)[nH]c2c1`, the Potency was 7.36 µM (active). For `O=C(Nc1nc(-c2cccs2)cs1)C1=COCCO1`, the Potency is 2.33 µM (active).

Turning to `CCCCSc1ncc(C(=O)OCC)c(N)n1`, the Potency was 1.31 µM (active). With `CCC(=O)c1ccc(OCc2ccc(C(=O)OC)cc2)cc1`, the Potency is 0.261 µM (active).

As to `CCC(=O)c1ccc(OCc2ccc(C#N)cc2)cc1`, the Potency was 9.27 µM (active). With `Cc1ccc(Nc2nc(C)cs2)cc1` the figure was 6.56 µM (active); with `Cc1cc(N)n2ncc(-c3ccc(F)cc3)c2n1`, 4.65 µM (active); with `Cc1sc(NC(=O)C2C3CCC(O3)C2C(=O)O)nc1-c1ccc(CC(C)C)cc1` (stereo not given), 3.69 µM (active).

Consider `COc1ccc(-c2c(C)c3ccc(O)cc3oc2=O)cc1`, for which the Potency was 9.27 µM (active). In the case of `CCc1ccc(C2=NN(C(C)=O)C(c3ccco3)C2)cc1` (stereo not given), the Potency is 2.33 µM (active). With `CCc1ccc(NC(=O)c2ccccc2Br)cc1` the figure was 2.07 µM (active).

On to `Cc1cccc(C(=O)Nc2sc3c(c2C#N)CCCCC3)c1`, for which the Potency is 0.261 µM (active).

On to `Cc1ccccc1C(=O)O/N=C(\N)c1ccncc1`, for which the Potency is 6.56 µM (active). In the case of `COc1ccc(-c2nc(C#N)c(NC(C)C)o2)cc1`, the Potency is 6.56 µM (active). With `Cc1ccsc1C(=O)NNC(=O)C1CC=CCC1C(=O)O` (stereo not given), the Potency was 4.65 µM (active). Consider `O=C(N/N=C\c1ccco1)Nc1cccc(Cl)c1`, for which the Potency was 1.85 µM (active). The same measure for `CCN(CC)C(=O)c1cc(-c2ccccc2OC)on1`: 13.1 µM (active). With `COc1cnn(-c2ccc(Br)cc2)c(=O)c1SCc1ccccc1`, the Potency is 13.1 µM (active). The same measure for `COc1cc(N2Cc3ccccc3C2)ccc1C=O`: 5.21 µM (active); for `O=C(O)c1ccc(N/N=C/c2cc3ccccc3nc2Cl)cc1`: 3.29 µM (active). With `C/C(=N\OCc1cccc(C(=O)O)c1)c1ccc(Cl)cc1` the figure was 0.0414 µM (active); with `CCCCOc1ccc(-c2cnc3ccccc3n2)cc1`, 0.656 µM (active). The same measure for `COc1ccc(NC(=O)Nc2nnc(-c3ccco3)s2)cc1`: 0.927 µM (active).

For the origin of these results see PubChem BioAssay AID2289 (National Center for Advancing Translational Sciences (NCATS), 2010).
